Among the data in PMC11062922 (Nature Chemical Biology, 2023) are potency estimated from few doses values, retold here.

Read-outs that look alike come from different tables or passages of the source.

Design in all cases: species or system human, MV4-11 + K-562 + COLO205 + SK-N-BE2 + OVCAR-8
In one assay the test system is AKT3. Conditions: read-out: apparent Kd; compound concentrations:100 nM and 1000 nM (sheet 'Samples'); n = 1.
The test system of the next assay is EPHB4. Conditions: read-out: apparent Kd; compound concentrations:100 nM and 1000 nM (sheet 'Samples'); n = 1.
For the next assay, the system named is ERCC2. Conditions: read-out: apparent Kd; compound concentrations:100 nM and 1000 nM (sheet 'Samples'); n = 1.
For another assay, the system named is FER. Particulars: read-out: apparent Kd; compound concentrations:100 nM and 1000 nM (sheet 'Samples'); n = 1.
In the next assay the test system is PTK2B. Particulars: read-out: apparent Kd; compound concentrations:100 nM and 1000 nM (sheet 'Samples'); n = 1.
The next assay concerns TNK1. Particulars: read-out: apparent Kd; compound concentrations:100 nM and 1000 nM (sheet 'Samples'); n = 1.
The test system of a further assay is TNK2. Particulars: read-out: apparent Kd; compound concentrations:100 nM and 1000 nM (sheet 'Samples'); n = 1.
A further assay has as its system ATM. Particulars: read-out: apparent Kd, n = 1.
The subject of the next assay is ATR. Conditions: read-out: apparent Kd; compound concentrations: 100 nM and 1000 nM (sheet 'Samples'), CATDS: 8.9801947735964505E-2; n = 1.
A further assay has as its system T1, DJA1.
T1 construct: gene DNAJA1
Conditions: read-out: apparent Kd; compound concentrations: 100 nM and 1000 nM (sheet 'Samples'), CATDS: 8.0242865429316204E-2; n = 1.

In the next assay the test system is MTOR. Particulars: read-out: apparent Kd; compound concentrations: 100 nM and 1000 nM (sheet 'Samples'), CATDS: 0.10171258605148099; n = 1.
Another assay deals with NLK. Conditions: read-out: apparent Kd, compound concentrations: 100 nM and 1000 nM (sheet 'Samples'), n = 1.
In another assay the test system is PIK3C2A. Conditions: read-out: apparent Kd; compound concentrations: 100 nM and 1000 nM (sheet 'Samples'), CATDS: 6.5272193721358701E-2; n = 1.
For a further assay, the system named is PIK3CA. Particulars: read-out: apparent Kd; compound concentrations: 100 nM and 1000 nM (sheet 'Samples'), CATDS: 0.22105458504596001; n = 1.
For a further assay, the system named is PRKAG2. Particulars: read-out: apparent Kd; compound concentrations: 100 nM and 1000 nM (sheet 'Samples'), CATDS: 7.5904360676084706E-2; n = 1.
For a further assay, the system named is PTK6. Conditions: read-out: apparent Kd; compound concentrations: 100 nM and 1000 nM (sheet 'Samples'), CATDS: 7.5402432247591605E-2; n = 1.
Another assay relates to RAB14. Particulars: read-out: apparent Kd; compound concentrations: 100 nM and 1000 nM (sheet 'Samples'), CATDS: 6.8441155991484606E-2; n = 1.
The next assay has as its system STK16. Particulars: read-out: apparent Kd; compound concentrations: 100 nM and 1000 nM (sheet 'Samples'), CATDS: 0.118413696953623; n = 1.
The next assay has as its system FLT4. Conditions: read-out: apparent Kd; compound concentrations: 100 nM and 1000 nM (sheet 'Samples'), CATDS: 0.25804604622039201; n = 1.
For a further assay, the system named is MYLK3. Conditions: read-out: apparent Kd; compound concentrations: 100 nM and 1000 nM (sheet 'Samples'), CATDS: 0.16564230425287901; n = 1.
The test system of the next assay is TTN. Conditions: read-out: apparent Kd; compound concentrations: 100 nM and 1000 nM (sheet 'Samples'), CATDS: 0.28618499292255201; n = 1.
The next assay relates to GAK. Particulars: read-out: apparent Kd; compound concentrations: 100 nM and 1000 nM (sheet 'Samples'), CATDS: 0.73237388981335505; n = 1.
The next assay concerns RIPK2. Particulars: read-out: apparent Kd; compound concentrations: 100 nM and 1000 nM (sheet 'Samples'), CATDS: 0.226668000101196; n = 1.
The next assay has as its system CHEK1. Particulars: read-out: apparent Kd; compound concentrations:100 nM and 1000 nM (sheet 'Samples'); n = 1.
A further assay concerns GRK6. Particulars: read-out: apparent Kd; compound concentrations:100 nM and 1000 nM (sheet 'Samples'); n = 1.
Another assay relates to PDGFRB. Conditions: read-out: apparent Kd; compound concentrations:100 nM and 1000 nM (sheet 'Samples'); n = 1.
For another assay, the system named is RET. Conditions: read-out: apparent Kd; compound concentrations:100 nM and 1000 nM (sheet 'Samples'); n = 1.
In the next assay the test system is RPS6KA6. Conditions: read-out: apparent Kd; compound concentrations:100 nM and 1000 nM (sheet 'Samples'); n = 1.

On to `O=C(Nc1c(F)cccc1F)c1cc(C(=O)c2ccccc2F)c[nH]1` [GSK1326180A], for which the potency estimated from few doses in the assay with AKT3 is 1080 nM; in the assay with EPHB4, 1310 nM; with ERCC2 it was 984 nM; in the assay with FER, 920 nM; in the assay with PTK2B it was 1070 nM; in the assay on TNK1 it was 870 nM. In addition, in the assay on TNK2, the potency estimated from few doses is 898 nM.

In the case of `Fc1ccc(-c2ncn(CCCN3CCOCC3)c2-c2ccccn2)cc1` [SB-211742], the potency estimated from few doses is 181 nM in the assay on ATM (compound concentrations: 100 nM and 1000 nM (sheet 'Samples'), CATDS: 0.213303269988698); 854 nM with ATR; 1130 nM in the assay with DJA1; 648 nM in the assay with MTOR; 1420 nM in the assay on NLK (CATDS: 7.3825275535159302E-2); 2110 nM with PIK3C2A. Besides, the potency estimated from few doses in the assay with PIK3CA was 172 nM; in the assay on PRKAG2 it was 1310 nM; in the assay with PTK6 it was 1330 nM; with RAB14, 1790 nM; with STK16, 479 nM.

Regarding `CCN(CC)S(=O)(=O)c1ccc(OC)c(Nc2ncc(-c3ccccc3)o2)c1` [GW572401X], the potency estimated from few doses with ATM (compound concentrations: 100 nM and 1000 nM (sheet 'Samples'), CATDS: 0.38559803360956002) was 233 nM; in the assay with FLT4 it was 495 nM; with MYLK3 it was 1940 nM; in the assay on TTN it was 399 nM.

For `COc1cc(Nc2ccnc3ccc(Br)cc23)cc(OC)c1OC` [CA93.0], the potency estimated from few doses in the assay with ATM (compound concentrations: 100 nM and 1000 nM (sheet 'Samples'), CATDS: 0.26072592490086599) was 205 nM; with GAK, 22.7 nM; in the assay with NLK (CATDS: 0.15655838953280801), 1500 nM; in the assay on RIPK2, 311 nM.

For the molecule `COc1cc(Nc2cnc(C#N)c(O[C@H](C)CN(C)C)n2)ncc1-c1cnn(C)c1` [CCT244747], the potency estimated from few doses in the assay with ATM (compound concentrations:100 nM and 1000 nM (sheet 'Samples')) is 179 nM; in the assay with CHEK1, 39.7 nM; with GRK6, 1230 nM; with PDGFRB, 1490 nM; in the assay with RET, 112 nM; in the assay with RPS6KA6, 460 nM.
